# Source: PubChem BioAssay (NCATS)
# Records with an inconclusive call do not appear. A call without a number means that no potency is given here. Unmarked numbers belong to inactive results. Calls of active or inactive are those of the source. The call rests on the fitted dose curve; in most records, active means well fitted inhibition curve with a large enough effect; inconclusive means small, poorly fitted or top-dose-only effect; inactive means flat fitted curve, though single readings scatter.
# Columns and labels:
# [1] = qHTS profiling for inhibitors of Plasmodium falciparum proliferation (AID 504749); on all read-outs here: nearly all actives have a fitted effect of over 60% in size; conditions: P. falciparum in erythrocytes, SYBR Green DNA, 72 h; for activity, negative = inhibition: at 28.7 µM (top of the series)
# Method in brief: (§1)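 Each compound contacts P. falciparum-infected red blood cells for 72 h at 37 C; lysis buffer (Tris, EDTA, saponin, Triton X, SYBR Green I) is added and fluorescence measured next morning; values normalized to controls.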
# [2] = test system: 3D7; assay: as above; conditions: P. falciparum in erythrocytes, SYBR Green DNA, 72 h; series mostly up to 28.7 µM
# Method in brief: as §1
# [3] = test system: 7G8; assay: as above; conditions: P. falciparum in erythrocytes, SYBR Green DNA, 72 h; series mostly up to 28.7 µM
# Method in brief: as §1
# [4] = test system: AA1029; assay: as above; conditions: P. falciparum in erythrocytes, SYBR Green DNA, 72 h; series mostly up to 28.7 µM
# Method in brief: as §1
# [5] = test system: AS120; assay: as above; conditions: P. falciparum in erythrocytes, SYBR Green DNA, 72 h; series mostly up to 28.7 µM
# Method in brief: as §1
# [6] = test system: ATS189; assay: as above; conditions: P. falciparum in erythrocytes, SYBR Green DNA, 72 h; series mostly up to 28.7 µM
# Method in brief: as §1
# [7] = test system: ATS95; assay: as above; conditions: P. falciparum in erythrocytes, SYBR Green DNA, 72 h; series mostly up to 28.7 µM
# Method in brief: as §1
# [8] = test system: C2A; assay: as above; conditions: P. falciparum in erythrocytes, SYBR Green DNA, 72 h; series mostly up to 28.7 µM
# Method in brief: as §1
# [9] = test system: CP185; assay: as above; conditions: P. falciparum in erythrocytes, SYBR Green DNA, 72 h; series mostly up to 28.7 µM
# Method in brief: as §1
# [10] = test system: CP191; assay: as above; conditions: P. falciparum in erythrocytes, SYBR Green DNA, 72 h; series mostly up to 28.7 µM
# Method in brief: as §1
# [11] = test system: CP192; assay: as above; conditions: P. falciparum in erythrocytes, SYBR Green DNA, 72 h; series mostly up to 28.7 µM
# Method in brief: as §1
# [12] = test system: CP194; assay: as above; conditions: P. falciparum in erythrocytes, SYBR Green DNA, 72 h; series mostly up to 28.7 µM
# Method in brief: as §1
# [13] = test system: CP211; assay: as above; conditions: P. falciparum in erythrocytes, SYBR Green DNA, 72 h; series mostly up to 28.7 µM
# Method in brief: as §1
# [14] = test system: CP215; assay: as above; conditions: P. falciparum in erythrocytes, SYBR Green DNA, 72 h; series mostly up to 28.7 µM
# Method in brief: as §1
# [15] = test system: CP217; assay: as above; conditions: P. falciparum in erythrocytes, SYBR Green DNA, 72 h; series mostly up to 28.7 µM
# Method in brief: as §1
# [16] = test system: CP237; assay: as above; conditions: P. falciparum in erythrocytes, SYBR Green DNA, 72 h; series mostly up to 28.7 µM
# Method in brief: as §1
# [17] = test system: CP238; assay: as above; conditions: P. falciparum in erythrocytes, SYBR Green DNA, 72 h; series mostly up to 28.7 µM
# Method in brief: as §1
# [18] = test system: CP247; assay: as above; conditions: P. falciparum in erythrocytes, SYBR Green DNA, 72 h; series mostly up to 28.7 µM
# Method in brief: as §1
# [19] = test system: CP201; assay: as above; conditions: P. falciparum in erythrocytes, SYBR Green DNA, 72 h; series mostly up to 28.7 µM
# Method in brief: as §1
# [20] = test system: CP203; assay: as above; conditions: P. falciparum in erythrocytes, SYBR Green DNA, 72 h; series mostly up to 28.7 µM
# Method in brief: as §1
# Potency means the concentration at half of the fitted maximal effect.
smiles,measurement,setting,value
NC(=S)N=Nc1ccc(NN=C(N)N)cc1,Potency,[1]; parasite line A,10 µM (active)
same,Potency,[1]; parasite line B,10 µM (active)
same,Potency,[2],12.6 µM (active)
same,Potency,[3],10 µM (active)
same,Potency,[4],12.6 µM (active)
same,Potency,[5],12.6 µM (active)
same,Potency,[6],10 µM (active)
same,Potency,[7],10 µM (active)
same,Potency,[8],5.62 µM (active)
same,Potency,[9],11.2 µM (active)
same,Potency,[10],4.47 µM (active)
same,Potency,[11],8.49 µM (active)
same,Potency,[12],7.57 µM (active)
same,Potency,[13],7.57 µM (active)
same,Potency,[14],7.57 µM (active)
same,Potency,[15],12.6 µM (active)
same,Potency,[16],10 µM (active)
same,Potency,[17],11.2 µM (active)
same,Potency,[18],11.2 µM (active)
O=P(O)(O)OC[C@H]1O[C@](O)(COP(=O)(O)O)[C@@H](O)[C@@H]1O,"activity, negative = inhibition",[1]; parasite line A,8.54%
same,"activity, negative = inhibition",[1]; parasite line B,12.4%
same,Potency,[2],inactive
same,Potency,[3],inactive
same,Potency,[4],inactive
same,Potency,[5],inactive
same,Potency,[6],inactive
same,Potency,[7],inactive
same,Potency,[8],inactive
same,Potency,[9],inactive
same,Potency,[10],inactive
same,Potency,[11],inactive
same,Potency,[19],inactive
same,Potency,[13],inactive
same,Potency,[14],inactive
same,Potency,[15],inactive
same,Potency,[16],inactive
same,Potency,[17],inactive
same,Potency,[18],inactive
CN(C)c1ccc(C(=C2C=CC(=[N+](C)C)C=C2)c2c(O)c(S(=O)(=O)[O-])cc3cc(S(=O)(=O)O)ccc23)cc1,"activity, negative = inhibition",[1]; parasite line A,-15.9%
same,"activity, negative = inhibition",[1]; parasite line B,-17.8%
same,Potency,[2],inactive
same,Potency,[4],inactive
same,Potency,[5],inactive
same,Potency,[6],inactive
same,Potency,[7],inactive
same,Potency,[8],inactive
same,Potency,[9],inactive
same,Potency,[10],inactive
same,Potency,[11],inactive
same,Potency,[12],inactive
same,Potency,[19],inactive
same,Potency,[20],inactive
same,Potency,[13],inactive
same,Potency,[14],inactive
same,Potency,[15],inactive
same,Potency,[16],inactive
same,Potency,[17],inactive
same,Potency,[18],inactive
C[C@H](N)C(=O)N[C@@H](C)P(=O)(O)O,"activity, negative = inhibition",[1]; parasite line A,12.4%
same,"activity, negative = inhibition",[1]; parasite line B,10.4%
same,Potency,[2],inactive
same,Potency,[3],inactive
same,Potency,[4],inactive
same,Potency,[5],inactive
same,Potency,[6],inactive
same,Potency,[7],inactive
same,Potency,[8],inactive
same,Potency,[9],inactive
same,Potency,[10],inactive
same,Potency,[11],inactive
same,Potency,[12],inactive
same,Potency,[19],inactive
same,Potency,[13],inactive
same,Potency,[15],inactive
same,Potency,[16],inactive
same,Potency,[17],inactive
same,Potency,[18],inactive
NC(=O)CC[C@@H]1NC(=O)[C@H](Cc2ccccc2)NC(=O)[C@H](Cc2ccc(O)cc2)NC(=O)[C@@H](N)CSSC[C@@H](C(=O)N2CCC[C@H]2C(=O)N[C@@H](CCCN=C(N)N)C(=O)NCC(N)=O)NC(=O)[C@H](CC(N)=O)NC1=O,"activity, negative = inhibition",[1]; parasite line A,1.66%
same,"activity, negative = inhibition",[1]; parasite line B,-0.62%
same,Potency,[2],inactive
same,Potency,[4],inactive
same,Potency,[7],inactive
same,Potency,[8],inactive
same,Potency,[9],inactive
same,Potency,[11],inactive
same,Potency,[12],inactive
same,Potency,[19],inactive
same,Potency,[20],inactive
same,Potency,[13],inactive
same,Potency,[14],inactive
same,Potency,[15],inactive
same,Potency,[16],inactive
same,Potency,[17],inactive
same,Potency,[18],inactive
N=C(N)c1ccc(/C=C/c2ccc(C(=N)N)cc2O)cc1,Potency,[1]; parasite line A,8.91 µM (active)
same,Potency,[1]; parasite line B,10 µM (active)
same,Potency,[3],3.98 µM (active)
same,Potency,[4],10 µM (active)
same,Potency,[5],12.6 µM (active)
same,Potency,[7],10 µM (active)
same,Potency,[8],3.98 µM (active)
same,Potency,[9],10 µM (active)
same,Potency,[10],1.41 µM (active)
same,Potency,[11],5.36 µM (active)
same,Potency,[12],6.01 µM (active)
same,Potency,[19],12 µM (active)
same,Potency,[20],15.1 µM (active)
same,Potency,[14],5.36 µM (active)
same,Potency,[15],11.2 µM (active)
same,Potency,[16],5.01 µM (active)
same,Potency,[17],10 µM (active)
same,Potency,[18],10 µM (active)
CCCCCCCCCC(=O)NO,"activity, negative = inhibition",[1]; parasite line A,-20%
same,"activity, negative = inhibition",[1]; parasite line B,-16.7%
same,Potency,[2],inactive
same,Potency,[4],inactive
same,Potency,[5],inactive
same,Potency,[6],inactive
same,Potency,[7],inactive
same,Potency,[8],inactive
same,Potency,[9],inactive
same,Potency,[11],inactive
same,Potency,[12],inactive
same,Potency,[19],inactive
same,Potency,[20],inactive
same,Potency,[13],inactive
same,Potency,[14],inactive
same,Potency,[15],inactive
same,Potency,[16],inactive
same,Potency,[17],inactive
same,Potency,[18],inactive
CCN(CC)CCOc1ccc2nc(N(C)C)sc2c1,"activity, negative = inhibition",[1]; parasite line A,2.07%
same,"activity, negative = inhibition",[1]; parasite line B,4.31%
same,Potency,[3],inactive
same,Potency,[4],inactive
same,Potency,[5],inactive
same,Potency,[6],inactive
same,Potency,[7],inactive
same,Potency,[8],inactive
same,Potency,[9],inactive
same,Potency,[10],inactive
same,Potency,[11],inactive
same,Potency,[12],inactive
same,Potency,[19],inactive
same,Potency,[20],inactive
same,Potency,[13],inactive
same,Potency,[15],inactive
same,Potency,[16],inactive
same,Potency,[17],inactive
same,Potency,[18],inactive
C[C@]12CCC(=O)C[C@@H]1CC[C@@H]1[C@@H]2CC[C@]2(C)C=CC[C@@H]12,"activity, negative = inhibition",[1]; parasite line A,-20.9%
same,"activity, negative = inhibition",[1]; parasite line B,-5.73%
same,Potency,[2],inactive
same,Potency,[4],inactive
same,Potency,[5],inactive
same,Potency,[6],inactive
same,Potency,[7],inactive
same,Potency,[8],inactive
same,Potency,[9],inactive
same,Potency,[10],inactive
same,Potency,[11],inactive
same,Potency,[12],inactive
same,Potency,[19],inactive
same,Potency,[20],inactive
same,Potency,[13],inactive
same,Potency,[14],inactive
same,Potency,[15],inactive
same,Potency,[17],inactive
same,Potency,[18],inactive
